Growth data for 14 compounds are collected here from PubChem BioAssay (NCI).

The structures appear in SMILES notation. Compounds without any hit were thinned out: in the full panel of roughly 83,000, 20% have a hit.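 The endpoint reported here, percent growth, reads 100 for growth as untreated, 0 for no net growth and -100 for all cells dead.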 The source made the active and inactive calls. The calls were made as follows: active = growth percent below 10; inactive = the rest.

One experiment concerns A549/ATCC NSCLC. The experiment can be described thus: NCI-60 one-dose screen, 48 h (100 = growth as untreated, 0 = no growth, -100 = all killed). The following applies: 10 µM unless noted.
Take `COc1ccc(OC)c(Nc2nnc(-c3ccc(O)c(OC)c3)o2)c1`: the growth was 75.5% (inactive).
Same read-out and setting: to `N#CC1=C(N)Oc2c(ccc3ccccc23)C1c1ccccc1` (centres undefined) belongs 10.8% (inactive); to `OCCn1cc(-c2nc(-c3c[nH]c4ncccc34)cs2)c2ccccc21`, 77.5% (inactive); to `Cn1cc(-c2csc(-c3cn(C(=O)OC(C)(C)C)c4ccc(Br)cc34)n2)c2ccnc(Cl)c21`, 70.3% (inactive).
As to `O=S(=O)(c1ccccc1)n1cc2c(c1)-c1nc(Nc3ncccn3)sc1CC2`, the growth is 35.2% (inactive).

The test system of the next experiment is 786-0 renal. The description is as above. The following applies: 10 µM unless noted.
Regarding `CCOc1ccc(NC(=O)CSc2oc(-c3ccccc3)nc2S(=O)(=O)c2ccc(C)cc2)cc1`, the growth is 66.1% (inactive).
Still for that read-out and setting: to `O=C(/C=C/c1cccc(Cl)c1)c1ccc(Nc2nc(Nc3ccc(F)cc3)nc(Nc3ccc(Cl)cc3)n2)cc1` belongs 99.1% (inactive); to `Cn1c(I)c(C#CCO[Si](C)(C)C(C)(C)C)c(=O)[nH]c1=O`, 99% (inactive).
On the same count and under the same terms, to `CC(=O)Oc1ccc(C)cc1C` belongs 100% (inactive); to `COc1cc(C2CC(c3ccc(Nc4nc(Nc5ccc(Cl)cc5)nc(Nc5ccc(Cl)cc5)n4)cc3)=NN2C(C)=O)cc(OC)c1OC` (centres undefined), 90.6% (inactive); to `c1cnc2c(-c3nc4ccc5[nH]ncc5c4c4c3CCCC4)c[nH]c2c1`, 32.5% (inactive).
Still for that read-out and setting: to `COc1ccc(/C=C/C(=O)c2cc3c(N)c(C(=O)Nc4cccc5ccccc45)sc3nc2C)cc1` belongs 46.4% (inactive); to `O=C1/C(=C/c2ccc([N+](=O)[O-])cc2)COc2ccc(O)cc21`, 81.9% (inactive); to `CCOCCNC1=C(Cl)C(=O)c2ccccc2C1=O`, 105% (inactive).
